# Reference: the supplement of paper PMC8728848
# The full list was thinned out, with the strongest signals kept by preference.
# Legend:
# Experiment in all cases: glycan array binding signal (z-score within array); higher = stronger binding
# Conditions in all cases: glycan notation: IUPAC condensed, linker removed
# [1] = biological target: Fuc(a1-2)Gal(b1-3)GlcNAc6S
# Summary of the method: (§1)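 Arrays were curated from the Consortium for Functional Glycomics database, 3228 in total, and kept only where the protein sequence was available. Binding is expressed as a within-array Z-score. This score was averaged across arrays of the same protein sequence at different concentrations or buffers and across linkers, and negative values can be read as non-binding.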
# [2] = biological target: Fuc(a1-2)Gal(b1-3)[Fuc(a1-4)]GlcNAc
# Summary of the method: as §1
# [3] = biological target: Fuc(a1-2)Gal(b1-3)[Fuc(a1-4)]GlcNAc(b1-2)Man(a1-3)[Fuc(a1-2)Gal(b1-3)[Fuc(a1-4)]GlcNAc(b1-2)Man(a1-6)]Man(b1-4)GlcNAc(b1-4)[Fuc(a1-6)]GlcNAc(b1-4)[Fuc(a1-6)]GlcNAc
# Summary of the method: as §1
# [4] = biological target: Fuc(a1-2)Gal(b1-3)[Fuc(a1-4)]GlcNAc(b1-3)[Fuc(a1-3)[Gal(b1-4)]GlcNAc(b1-6)]Gal(b1-4)Glc
# Summary of the method: as §1
# [5] = biological target: Fuc(a1-2)Gal(b1-4)GlcNAc6S
# Summary of the method: as §1
# [6] = biological target: Fuc(a1-2)[GalNAc(a1-3)]Gal(b1-3)GlcNAc(b1-2)Man(a1-3)[Fuc(a1-2)[GalNAc(a1-3)]Gal(b1-3)GlcNAc(b1-2)Man(a1-6)]Man(b1-4)GlcNAc(b1-4)[Fuc(a1-6)]GlcNAc
# Summary of the method: as §1
# [7] = biological target: Fuc(a1-3)[Gal(b1-4)]Glc6S
# Summary of the method: as §1
# [8] = biological target: Fuc(a1-3)[Gal(b1-4)]GlcNAc(b1-3)Gal(b1-4)[Fuc(a1-3)]GlcNAc(b1-3)Gal(b1-4)[Fuc(a1-3)]GlcNAc
# Summary of the method: as §1
# [9] = biological target: Fuc(a1-3)[GalNAc(b1-4)]GlcNAc
# Summary of the method: as §1
# [10] = biological target: Gal(a1-3)Gal(b1-4)GlcNAc(b1-6)GalNAc
# Summary of the method: as §1
# [11] = biological target: Gal(a1-4)Gal(b1-4)GlcNAc(b1-3)Gal(b1-4)Glc
# Summary of the method: as §1
# [12] = biological target: Gal(b1-3)GalNAc(b1-3)Gal(a1-4)Gal(b1-4)Glc
# Summary of the method: as §1
# [13] = biological target: Gal(b1-3)GlcNAc(b1-2)Man(a1-3)[GlcNAc(b1-4)][Gal(b1-3)GlcNAc(b1-2)Man(a1-6)]Man(b1-4)GlcNAc(b1-4)GlcNAc
# Summary of the method: as §1
# [14] = biological target: Gal(b1-3)GlcNAc(b1-3)Gal(b1-4)GlcNAc
# Summary of the method: as §1
# [15] = biological target: Gal(b1-3)GlcNAc(b1-3)Gal(b1-4)GlcNAc(b1-2)Man(a1-3)[Gal(b1-3)GlcNAc(b1-3)Gal(b1-4)GlcNAc(b1-2)Man(a1-6)]Man(b1-4)GlcNAc(b1-4)GlcNAc
# Summary of the method: as §1
# Gal(b1-3)GlcNAc6S = biological target: Gal(b1-3)GlcNAc6S
# Summary of the method: as §1
# [16] = biological target: Gal(b1-4)GlcNAc(b1-2)Man(a1-6)Man(b1-4)GlcNAc(b1-4)GlcNAc
# Summary of the method: as §1
# [17] = biological target: Gal(b1-4)GlcNAc(b1-2)Man(a1-6)[Man(a1-3)]Man(b1-4)GlcNAc(b1-4)GlcNAc
# Summary of the method: as §1
# [18] = biological target: Gal(b1-4)GlcNAc(b1-3)Gal(b1-4)GlcNAc(b1-2)[Gal(b1-4)GlcNAc(b1-3)Gal(b1-4)GlcNAc(b1-6)]Man(a1-6)[Gal(b1-4)GlcNAc(b1-3)Gal(b1-4)GlcNAc(b1-2)Man(a1-3)]Man(b1-4)GlcNAc(b1-4)[Fuc(a1-6)]GlcNAc
# Summary of the method: as §1
# [19] = biological target: Gal(b1-4)GlcNAc(b1-3)Gal(b1-4)GlcNAc(b1-3)Gal(b1-4)GlcNAc(b1-2)Man(a1-3)[Gal(b1-4)GlcNAc(b1-3)Gal(b1-4)GlcNAc(b1-3)Gal(b1-4)GlcNAc(b1-2)Man(a1-6)]Man(b1-4)GlcNAc(b1-4)GlcNAc
# Summary of the method: as §1
# [20] = biological target: Gal(b1-4)GlcNAc(b1-3)Gal(b1-4)GlcNAc(b1-3)Gal(b1-4)GlcNAc(b1-3)Gal(b1-4)GlcNAc(b1-2)Man(a1-3)[Gal(b1-4)GlcNAc(b1-3)Gal(b1-4)GlcNAc(b1-3)Gal(b1-4)GlcNAc(b1-3)Gal(b1-4)GlcNAc(b1-2)Man(a1-6)]Man(b1-4)GlcNAc(b1-4)[Fuc(a1-6)]GlcNAc
# Summary of the method: as §1
# [21] = biological target: Gal(b1-4)GlcNAc(b1-3)Gal(b1-4)GlcNAc(b1-3)Gal(b1-4)GlcNAc(b1-3)Gal(b1-4)GlcNAc(b1-2)[Gal(b1-4)GlcNAc(b1-3)Gal(b1-4)GlcNAc(b1-3)Gal(b1-4)GlcNAc(b1-3)Gal(b1-4)GlcNAc(b1-6)]Man(a1-6)[Gal(b1-4)GlcNAc(b1-3)Gal(b1-4)GlcNAc(b1-3)Gal(b1-4)GlcNAc(b1-3)Gal(b1-4)GlcNAc(b1-2)Man(a1-3)]Man(b1-4)GlcNAc(b1-4)[Fuc(a1-6)]GlcNAc
# Summary of the method: as §1
# [22] = biological target: Gal(b1-4)GlcNAc(b1-3)Gal(b1-4)GlcNAc(b1-3)Gal(b1-4)GlcNAc(b1-3)Gal(b1-4)GlcNAc(b1-3)Gal(b1-4)GlcNAc(b1-2)Man(a1-3)[Gal(b1-4)GlcNAc(b1-3)Gal(b1-4)GlcNAc(b1-3)Gal(b1-4)GlcNAc(b1-3)Gal(b1-4)GlcNAc(b1-3)Gal(b1-4)GlcNAc(b1-2)Man(a1-6)]Man(b1-4)GlcNAc(b1-4)GlcNAc
# Summary of the method: as §1
# Gal6S(b1-4)Glc = biological target: Gal6S(b1-4)Glc
# Summary of the method: as §1
# Gal6S(b1-4)GlcNAc = biological target: Gal6S(b1-4)GlcNAc
# Summary of the method: as §1
# GalNAc(a1-3)Gal = biological target: GalNAc(a1-3)Gal
# Summary of the method: as §1
# GalNAc(a1-3)GalNAc = biological target: GalNAc(a1-3)GalNAc
# Summary of the method: as §1
# [23] = biological target: GalNAc(b1-3)Gal(a1-4)Gal(b1-4)GlcNAc(b1-3)Gal(b1-4)Glc
# Summary of the method: as §1
# GalNAc(b1-6)GalNAc = biological target: GalNAc(b1-6)GalNAc
# Summary of the method: as §1
# [24] = biological target: GlcNAc(a1-4)Gal(b1-4)GlcNAc(b1-3)Gal(b1-4)GlcNAc
# Summary of the method: as §1
# [25] = biological target: GlcNAc(a1-4)Gal(b1-4)GlcNAc(b1-3)Gal(b1-4)[Fuc(a1-3)]GlcNAc(b1-3)Gal(b1-4)[Fuc(a1-3)]GlcNAc
# Summary of the method: as §1
# [26] = biological target: GlcNAc(b1-2)[GlcNAc(b1-4)]Man(a1-3)[GlcNAc(b1-4)][GlcNAc(b1-2)[GlcNAc(b1-6)]Man(a1-6)]Man(b1-4)GlcNAc(b1-4)GlcNAc
# Summary of the method: as §1
# [27] = biological target: GlcNAc(b1-3)Gal(b1-4)GlcNAc(b1-3)Gal(b1-4)GlcNAc(b1-2)Man(a1-3)[GlcNAc(b1-3)Gal(b1-4)GlcNAc(b1-3)Gal(b1-4)GlcNAc(b1-2)Man(a1-6)]Man(b1-4)GlcNAc(b1-4)[Fuc(a1-6)]GlcNAc
# Summary of the method: as §1
# [28] = biological target: Man(a1-3)[Man(a1-6)]Man(a1-6)[Man(a1-3)]Man
# Summary of the method: as §1
# [29] = biological target: Neu5Ac(a2-3)Gal(b1-3)GalNAc6S
# Summary of the method: as §1
# [30] = biological target: Neu5Ac(a2-3)Gal(b1-3)[Neu5Ac(a2-6)]GlcNAc(b1-3)[Fuc(a1-3)[Gal(b1-4)]GlcNAc(b1-6)]Gal(b1-4)Glc
# Summary of the method: as §1
# [31] = biological target: Neu5Ac(a2-3)Gal(b1-4)GlcNAc(b1-2)[Neu5Ac(a2-3)Gal(b1-4)GlcNAc(b1-4)]Man(a1-3)[GlcNAc(b1-4)][Neu5Ac(a2-3)Gal(b1-4)GlcNAc(b1-4)Man(a1-6)]Man(b1-4)GlcNAc(b1-4)GlcNAc
# Summary of the method: as §1
# [32] = biological target: Neu5Ac(a2-3)Gal(b1-4)[Fuc(a1-3)]GlcNAc(b1-2)Man
# Summary of the method: as §1
# [33] = biological target: Neu5Ac(a2-6)Gal(b1-4)GlcNAc(b1-2)Man(a1-3)[Man(a1-6)]Man(b1-4)GlcNAc(b1-4)GlcNAc
# Summary of the method: as §1
# [34] = biological target: Neu5Ac(a2-6)Gal(b1-4)GlcNAc(b1-2)[Neu5Ac(a2-6)Gal(b1-4)GlcNAc(b1-4)]Man(a1-3)[GlcNAc(b1-4)][Neu5Ac(a2-6)Gal(b1-4)GlcNAc(b1-4)Man(a1-6)]Man(b1-4)GlcNAc(b1-4)GlcNAc
# Summary of the method: as §1
# [35] = biological target: Neu5Ac(a2-6)Gal(b1-4)GlcNAc(b1-6)[Gal(b1-3)]GalNAc
# Summary of the method: as §1
# [36] = biological target: Neu5Ac(a2-6)GalNAc(b1-4)GlcNAc
# Summary of the method: as §1
# [37] = biological target: Neu5Ac(a2-8)Neu5Ac(a2-8)Neu5Ac(a2-3)Gal(b1-4)Glc
# Summary of the method: as §1
# Neu5Gc(a2-6)GalNAc = biological target: Neu5Gc(a2-6)GalNAc
# Summary of the method: as §1
binder,measurement,setting,value
"OS9-MRH (Homo sapiens), Q13438 (protein) IPELLSPMRDAPCLLKTKDWWTYEFCYGRHIQQYHMEDSEIKGEVLYLGYYQSAFDWDDETAKASKQHRLKRYHSQTYGNGSKCDLNGRPREAEVRFLCDEGAGISGDYIDRVDEPLSCSYVLTIRTPRLCPHPLLRPPPSAAPQAI",glycan array binding signal (z-score),[1],3.15
same,glycan array binding signal (z-score),[2],-1.22
same,glycan array binding signal (z-score),[3],0.415
same,glycan array binding signal (z-score),[4],0.3
same,glycan array binding signal (z-score),[5],2.76
same,glycan array binding signal (z-score),[6],0.172
same,glycan array binding signal (z-score),[7],-1.74
same,glycan array binding signal (z-score),[8],2.81
same,glycan array binding signal (z-score),[9],-0.024
same,glycan array binding signal (z-score),[10],0.493
same,glycan array binding signal (z-score),[11],-0.569
same,glycan array binding signal (z-score),[12],2.47
same,glycan array binding signal (z-score),[13],2.02
same,glycan array binding signal (z-score),[14],-0.137
same,glycan array binding signal (z-score),[15],2.4
same,glycan array binding signal (z-score),Gal(b1-3)GlcNAc6S,-0.326
same,glycan array binding signal (z-score),[16],2.22
same,glycan array binding signal (z-score),[17],1.24
same,glycan array binding signal (z-score),[18],2.17
same,glycan array binding signal (z-score),[19],0.47
same,glycan array binding signal (z-score),[20],-0.755
same,glycan array binding signal (z-score),[21],1.51
same,glycan array binding signal (z-score),[22],2.42
same,glycan array binding signal (z-score),Gal6S(b1-4)Glc,-0.643
same,glycan array binding signal (z-score),Gal6S(b1-4)GlcNAc,-0.312
same,glycan array binding signal (z-score),GalNAc(a1-3)Gal,2.81
same,glycan array binding signal (z-score),GalNAc(a1-3)GalNAc,3.57
same,glycan array binding signal (z-score),[23],-1.33
same,glycan array binding signal (z-score),GalNAc(b1-6)GalNAc,1.14
same,glycan array binding signal (z-score),[24],-0.159
same,glycan array binding signal (z-score),[25],1.12
same,glycan array binding signal (z-score),[26],-1.46
same,glycan array binding signal (z-score),[27],0.656
same,glycan array binding signal (z-score),[28],0.835
same,glycan array binding signal (z-score),[29],0.458
same,glycan array binding signal (z-score),[30],-0.321
same,glycan array binding signal (z-score),[31],0.322
same,glycan array binding signal (z-score),[32],-0.503
same,glycan array binding signal (z-score),[33],-0.807
same,glycan array binding signal (z-score),[34],-0.99
same,glycan array binding signal (z-score),[35],-0.081
same,glycan array binding signal (z-score),[36],5.26
same,glycan array binding signal (z-score),[37],0.1
same,glycan array binding signal (z-score),Neu5Gc(a2-6)GalNAc,1.14
